Assay results published in PubChem BioAssay (Tox21).
Records with an inconclusive call do not appear. Calls of active or inactive are those of the source. Unless noted, calls follow the shape of the dose curve; as a rule, active = well fitted curve in the direction sought with a large enough effect in the repeat runs; inconclusive = weak or mixed curves; inactive = no such curve, though single readings can be large; an effect the other way counts as inactive or inconclusive.

How the values were obtained:
[1] = target: Retinoic acid receptor RXR-alpha (Homo sapiens) (UniProt P19793); experiment: qHTS assay to identify small molecule agonists of the RXR signaling pathway (AID 1159527; calls by dose curve; also: nearly all actives have a fitted effect of over 35% in size)
Outline: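 Cells plated at 2,000/well, rested 5 hr at 37 C, pin-dosed with DMSO compound solutions, incubated 16 hr, then loaded with B/G FRET substrate for 2 hr at RT before dual-emission fluorescence reading.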

[2] = qHTS assay to identify small molecule agonists of the RXR signaling pathway - cell viability counter screen (AID 1159529);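 also: HEK 293T cells carrying an RXR-alpha UAS beta-lactamase reporter; nearly all actives have a fitted effect of over 50% in size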
Outline: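 Steps: seed RXR-alpha-UAS-bla HEK 293T cells in assay medium containing 2% charcoal-stripped FBS; incubate 5 hr; add compounds in DMSO; incubate 16 hr at 37 C; after the bla read, add CellTiter-Glo and read luminescence at 30 min.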

[3] = qHTS assay to identify small molecule antagonists of the retinoic acid receptor (RAR) signaling pathway (AID 1159552; also: nearly all actives have a fitted effect of over 50% in size)
Outline: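 Retinol at 1 uM final stimulated RARE-luciferase expression in C3RL4 cells exposed to test compounds for 6 hr at 37 C. Reduced luminescence, read 30 min after detection reagent, indicated pathway antagonism.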

[4] = qHTS assay to identify small molecule agonists of the retinoic acid receptor (RAR) signaling pathway (AID 1159553); conditions: C3RL4 RARE luciferase reporter, agonist, 6 h; activation: at 73.3 µM (top of the series)
Outline: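 C3RL4 RARE-luciferase cells were seeded at 1,000/well and grown overnight at 37 C, then exposed to compounds for 6 hr at 37 C, 5% CO2. Luciferase reagent was added and luminescence was read after 30 min at room temperature.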

[5] = qHTS assay to identify small molecule antagonists of the estrogen related receptor (ERR) signaling pathway from Tox21 library - cell viability counter screen (AID 1224834); also: nearly all actives have a fitted effect of over 30% in size
Outline: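 ERR reporter cells, 2,000 per well, rested 6 h, then exposed to compound in DMSO for 17.5 hours at 37 C. Viability read as fluorescence after 30 min with CellTiter-Fluor.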

[6] = target: Luciferin 4-monooxygenase (Photinus pyralis) (UniProt P08659); experiment: qHTS assay to identify small molecule inhibitors of firefly luciferase (AID 1224835); also: nearly all actives have a fitted effect of over 25% in size
Outline: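 Quantitative HTS format; KM concentrations of both substrates. Purified P. pyralis FLuc activity quantified from luminescence images.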

[7] = qHTS assay to identify small molecule agonists of the constitutive androstane receptor (CAR) signaling pathway - cell viability counter screen (AID 1224836); also: nearly all actives have a fitted effect of over 45% in size
Outline: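 Cells were seeded and incubated 4 hrs. Compounds were added across 15 concentrations together with PK11195 at 0.75 uM final. Plates were incubated 23 hrs at 37 C. CellTiter-Fluor was added and fluorescence measured.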

[8] = qHTS assay to identify small molecule antagonists of the constitutive androstane receptor (CAR) signaling pathway - cell viability counter screen (AID 1224837); also: nearly all actives have a fitted effect of over 45% in size
Outline: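 HepG2 cells stably carrying hCAR and CYP2B6-2.2kb reporter, stimulated with 50 nM CITCO and compounds at 15 concentrations for 23 h at 37 C. Viability measured by CellTiter-Fluor fluorescence.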

[9] = qHTS assay to identify small molecule antagonists of the estrogen related receptor signaling pathway with the pleiotropic PPARgamma coactivator (PGC) from Tox21 10K library - cell viability counter screen (AID 1224840; active = well fitted cell-killing curve with a large enough effect in the repeat runs, not every such curve was filed as active; also: nearly all actives have a fitted effect of over 40% in size)
Outline: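 PGC/ERR cells (2,000/well) plated 6 h, then compound-treated for 17.5 h at 37 C. Viability measured by CellTiter-Fluor fluorescence after 30 min at 37 C, multiplexed with the pathway assay.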

[10] = qHTS assay to identify small molecule agonists of the estrogen related receptor signaling pathway with the pleiotropic PPARgamma coactivator (PGC) from Tox21 10K library (AID 1224842); also: nearly all actives have a fitted effect of over 15% in size
Outline: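 PGC/ERR reporter cells (NTP line) were seeded 2,000 per well, rested 6 h at 37 C/5% CO2, then pin-dosed with compounds in DMSO for 18 h at 37 C; luciferase read by One-Glo luminescence after 30 min at room temperature.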

[11] = target: Thyrotropin receptor (Homo sapiens) (UniProt P16473); experiment: qHTS assay to identify small molecule agonists of the thyroid stimulating hormone receptor (TSHR) signaling pathway (AID 1224843; calls by dose curve; also: nearly all actives have a fitted effect of over 45% in size)
Outline: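 Cell line HEK293 with TSHR; density 800/well. Exposure 30 min RT. Readout HTRF cAMP (cAMP-d2/anti-cAMP-cryptate), 1 h RT before reading.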

[12] = qHTS assay to identify small molecule agonists of the hypoxia (HIF-1) signaling pathway - cell viability counter screen (AID 1224844; calls by dose curve; also: nearly all actives have a fitted effect of over 50% in size)
Outline: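 HRE-bla ME-180 cells, 2,000/well in 0.5% dialyzed FBS medium, treated 17 h at 37C with compounds. Viability read in the same wells as the bla reporter, by CellTiter-Glo luminescence after 30 min at room temperature.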

[13] = qHTS assay to identify small molecule agonists of H2AX (AID 1224845; active = well fitted activation curve with a large enough effect in the signal ratio in the repeat runs, not every such curve was filed as active; the % refers to the signal ratio)
Outline: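 Wild-type CHO-K1 cells plated overnight, then exposed 3 hr at 37C to compounds at 15 concentrations (0.76% DMSO). Lysed, then HTRF anti-pH2AX(S139)-cryptate/anti-H2AX-d2 detection after 24 hr at room temperature; emissions 665 and 620 nm.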

[14] = qHTS assay to identify small molecule agonists of the hypoxia (HIF-1) signaling pathway (AID 1224846; active = well fitted activation curve with a large enough effect in the signal ratio in the repeat runs, not every such curve was filed as active; the % refers to the signal ratio)
Outline: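 HRE-bla ME-180 beta-lactamase reporter cells in medium with 0.5% dialyzed FBS, pre-incubated 5 h then exposed to compounds 17 h at 37C, 5% CO2; reporter induction read with CCF4-AM FRET substrate.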

[15] = qHTS assay to identify small molecule agonists of H2AX - cell viability counter screen (AID 1224847; calls by dose curve; also: top concentration of the series differs between compounds; nearly all actives have a fitted effect of over 30% in size)
Outline: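 Cytotoxicity counter screen in wild-type CHO-K1 cells: a 3 hr compound treatment at 37C across 15 concentrations, followed by CellTiter-Glo luminescence to gauge viable cells.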

[16] = qHTS assay to identify small molecule antagonists of the estrogen related receptor (ERR) signaling pathway from Tox21 library (AID 1224848); also: nearly all actives have a fitted effect of over 50% in size
Outline: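 Screening used an ERR reporter line supplied by NTP, exposed for 18 h at 37 C to library compounds delivered in DMSO. Signal was luciferase luminescence developed with ONE-Glo at room temperature for 30 min.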

[17] = qHTS assay to identify small molecule antagonists of the retinoid acid receptor (RAR) signaling pathway - cell viability counter screen (AID 1159551); also: nearly all actives have a fitted effect of over 35% in size
Outline: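 C3RL4 RARE-luciferase cells, 1,000/well, incubated overnight, then dosed with compound plus 1 uM retinol (final). After 6 hr at 37 C, viability read by CellTiter-Glo ATP luminescence following 30 min at room temperature.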

[18] = qHTS assay to identify small molecule antagonists of the estrogen related receptor signaling pathway with the pleiotropic PPARgamma coactivator (PGC) from Tox21 10K library (AID 1224841; call rule not given here)
Outline: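 PGC/ERR cell line, 2,000 cells/well, pre-incubated 6 hours at 37 C, then exposed to compounds for 18 hours at 37 C; luciferase read with One-Glo luminescence after 30 min at room temperature.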

[19] = target: Nuclear receptor subfamily 1 group I member 3 (Homo sapiens) (UniProt Q14994); experiment: qHTS assay to identify small molecule agonists of the constitutive androstane receptor (CAR) signaling pathway (AID 1224839); also: nearly all actives have a fitted effect of over 15% in size
Outline: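 Cells were plated and incubated 4 hrs, then dosed with compounds at 15 concentrations. PK11195 was added to 0.75 uM final. After 24 hrs at 37 C, luciferase luminescence was measured.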

[20] = target: Nuclear receptor subfamily 1 group I member 3 (Homo sapiens) (UniProt Q14994); experiment: qHTS assay to identify small molecule antagonists of the constitutive androstane receptor (CAR) signaling pathway (AID 1224838); also: nearly all actives have a fitted effect of over 40% in size
Outline: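 HepG2 cells stably carrying hCAR and a CYP2B6-2.2kb luciferase reporter, seeded 4 hrs before compound (15 concentrations). Stimulated with 50 nM CITCO for 24 hr at 37 C. ONE-Glo luminescence read after 30 min at room temperature.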

Measured: Potency

Retinoic acid receptor RXR-alpha (Homo sapiens), sequence (P19793 whole entry, looked up): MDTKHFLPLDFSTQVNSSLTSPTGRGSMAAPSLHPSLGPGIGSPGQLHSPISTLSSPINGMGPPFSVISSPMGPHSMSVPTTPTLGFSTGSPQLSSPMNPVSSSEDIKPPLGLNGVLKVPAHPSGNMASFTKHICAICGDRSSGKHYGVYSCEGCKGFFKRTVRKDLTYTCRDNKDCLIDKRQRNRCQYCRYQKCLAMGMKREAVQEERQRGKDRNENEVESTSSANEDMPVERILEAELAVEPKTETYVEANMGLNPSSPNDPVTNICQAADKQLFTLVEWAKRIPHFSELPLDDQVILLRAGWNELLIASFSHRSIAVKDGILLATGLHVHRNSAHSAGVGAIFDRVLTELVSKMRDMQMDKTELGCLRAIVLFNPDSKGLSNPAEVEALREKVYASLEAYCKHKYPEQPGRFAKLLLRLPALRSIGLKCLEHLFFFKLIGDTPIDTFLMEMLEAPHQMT
Nuclear receptor subfamily 1 group I member 3 (Homo sapiens), sequence (Q14994 whole entry, looked up): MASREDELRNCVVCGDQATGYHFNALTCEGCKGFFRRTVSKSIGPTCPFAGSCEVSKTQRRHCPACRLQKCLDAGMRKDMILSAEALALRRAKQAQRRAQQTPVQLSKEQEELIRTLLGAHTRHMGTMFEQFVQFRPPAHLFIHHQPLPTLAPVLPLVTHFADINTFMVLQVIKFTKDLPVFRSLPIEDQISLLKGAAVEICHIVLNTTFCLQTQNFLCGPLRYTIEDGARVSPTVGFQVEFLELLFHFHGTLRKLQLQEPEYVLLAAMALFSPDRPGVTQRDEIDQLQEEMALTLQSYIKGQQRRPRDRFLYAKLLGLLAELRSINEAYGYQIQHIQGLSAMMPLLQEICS
Thyrotropin receptor (Homo sapiens), sequence (P16473 whole entry, looked up): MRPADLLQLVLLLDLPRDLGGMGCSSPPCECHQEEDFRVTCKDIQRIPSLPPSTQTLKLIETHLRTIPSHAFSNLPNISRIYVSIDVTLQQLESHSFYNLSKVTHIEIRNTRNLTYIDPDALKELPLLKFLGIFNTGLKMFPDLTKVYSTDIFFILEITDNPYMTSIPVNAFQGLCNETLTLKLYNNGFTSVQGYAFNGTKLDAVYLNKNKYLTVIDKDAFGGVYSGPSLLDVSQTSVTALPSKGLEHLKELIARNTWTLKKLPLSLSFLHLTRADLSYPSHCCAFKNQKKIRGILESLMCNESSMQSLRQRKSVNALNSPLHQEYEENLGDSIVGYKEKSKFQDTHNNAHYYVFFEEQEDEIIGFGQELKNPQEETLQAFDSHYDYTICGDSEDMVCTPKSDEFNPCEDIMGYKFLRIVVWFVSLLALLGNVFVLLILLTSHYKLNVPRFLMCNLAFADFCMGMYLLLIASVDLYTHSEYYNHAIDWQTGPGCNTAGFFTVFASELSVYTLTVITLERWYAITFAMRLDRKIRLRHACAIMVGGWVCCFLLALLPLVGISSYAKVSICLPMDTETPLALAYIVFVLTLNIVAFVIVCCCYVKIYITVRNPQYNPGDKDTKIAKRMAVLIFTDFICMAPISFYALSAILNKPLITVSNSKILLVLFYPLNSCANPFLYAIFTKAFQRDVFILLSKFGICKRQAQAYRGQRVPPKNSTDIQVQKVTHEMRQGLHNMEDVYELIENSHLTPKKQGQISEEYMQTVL
Luciferin 4-monooxygenase (Photinus pyralis), sequence (P08659 whole entry, looked up): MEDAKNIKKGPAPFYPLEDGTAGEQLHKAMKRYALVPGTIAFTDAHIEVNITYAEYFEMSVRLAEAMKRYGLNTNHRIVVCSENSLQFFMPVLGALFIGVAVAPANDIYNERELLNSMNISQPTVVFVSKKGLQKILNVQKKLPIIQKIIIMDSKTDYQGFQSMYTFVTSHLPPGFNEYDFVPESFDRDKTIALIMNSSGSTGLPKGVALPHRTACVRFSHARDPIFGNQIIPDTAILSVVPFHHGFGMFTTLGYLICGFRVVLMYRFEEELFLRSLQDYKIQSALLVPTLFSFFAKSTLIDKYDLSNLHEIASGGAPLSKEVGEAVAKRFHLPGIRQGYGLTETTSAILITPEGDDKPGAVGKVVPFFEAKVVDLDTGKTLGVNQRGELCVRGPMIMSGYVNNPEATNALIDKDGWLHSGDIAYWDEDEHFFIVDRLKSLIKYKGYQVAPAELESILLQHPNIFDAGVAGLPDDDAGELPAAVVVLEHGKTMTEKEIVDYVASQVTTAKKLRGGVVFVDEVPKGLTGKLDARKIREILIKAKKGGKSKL

CCCCCCCCCCCCCCCCCCN(C)C
not listed: [17] | [18] | [19] | [20]
inactive: all other assays above

CCOC(=O)C(=O)c1csc(NC=O)n1
not listed: [3] | [5] | [10] | [16] | [18] | [19] | [20]
inactive: all other assays above

NC(=O)NNC(N)=O
not listed: [6] | [7] | [17] | [19] | [20]
inactive: all other assays above

F[Si-2](F)(F)(F)(F)F
not listed: [6] | [11] | [15] | [17] | [18] | [20]
inactive: all other assays above

Cc1ccccc1C
not listed: [5] | [11] | [17] | [19] | [20]
inactive: all other assays above

O=C(c1ccc2c(c1)C(=O)OC2=O)c1ccc2c(c1)C(=O)OC2=O
not listed: [7] | [10] | [16] | [17] | [18] | [19] | [20]
inactive: all other assays above

c1ccc(CNc2ncnc3nc[nH]c23)cc1
inactive: [1] | [2] | [17] | [4] | [6] | [9] | [11] | [12] | [13]

Nc1nc(=O)n([C@@H]2O[C@H](CO)[C@@H](O)[C@@H]2F)cc1I
not listed: [6] | [10] | [12] | [16] | [17] | [18] | [20]
inactive: all other assays above

O=C1c2ccccc2-c2ccccc21
not listed: [6] | [17] | [18]
inactive: all other assays above

O=[Si]=O
not listed: [3] | [7] | [11] | [15] | [18] | [19] | [20]
inactive: all other assays above
